Reference: PubChem BioAssay AID1159580 (chemical genetic matrix, 2015)
The campaign covered roughly 5,500 compounds. About 2,000 (36%) were called active. Another 18% or so got no clear call; they are omitted. Rule as the data show it: active = normalized growth mostly below about 0.91 (no sharp cut-off); inconclusive = no clear call, values can overlap the other calls; inactive = mostly above about 0.92. The list shows a part of the results.

Assay: chemical genetic growth profiling, strain panel (AID 1159580);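 also: tested at 20 µM; growth read once vehicle control cultures reached saturation at 30 °C; 1 = growth at the plate median or of vehicle wells; lower values mean less growth of the strain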
Conditions: S. cerevisiae deletion strains, growth OD

Measured: normalized growth

CC(=O)O[C@@H]1CC(=O)[C@@]2(C)C(CC(=O)[C@]3(C)C2CC[C@@]2(C)[C@H](c4ccoc4)OC(=O)C4OC423)C1(C)C (some centres undefined)
inactive: locus YBR021W, strain FUR4, stronger effect = lower value 0.98 | locus YBR229C, strain ROT2, stronger effect = lower value 0.991 | locus YCL029C, strain bik1, stronger effect = lower value 1.01 | locus YDL035C, strain GPR1, stronger effect = lower value 0.987 | locus YDL074C, strain BRE1, stronger effect = lower value 0.976 | locus YDL101C, strain DUN1, stronger effect = lower value 0.996 | locus YDL134C, strain PPH21, stronger effect = lower value 1.01 | locus YDL185W, strain tfp1, stronger effect = lower value 1.02 | locus YDL192W, strain arf1, stronger effect = lower value 1.01 | locus YDR101C, strain arx1, stronger effect = lower value 1 | locus YDR162C, strain NBP2, stronger effect = lower value 1 | locus YDR318W, strain mcm21, stronger effect = lower value 1 | locus YDR388W, stronger effect = lower value 1.01 | locus YDR502C, strain sam2, stronger effect = lower value 1 | locus YEL061C, strain CIN8, stronger effect = lower value 0.998 | locus YER110C, stronger effect = lower value 1.01 | locus YER155C, strain BEM2, stronger effect = lower value 1 | locus YER167W, strain BCK2, stronger effect = lower value 0.993 | locus YGL078C, strain dbp3, stronger effect = lower value 1.01 | locus YGL086W, strain mad1, stronger effect = lower value 1.01 | locus YGL248W, strain PDE1, stronger effect = lower value 0.995 | locus YGR135W, strain pre9, stronger effect = lower value 1 | locus YGR229C, strain SMI1, stronger effect = lower value 0.988 | locus YGR252W, strain gcn5, stronger effect = lower value 0.976 | locus YHR079C, strain IRE1 (second series), stronger effect = lower value 1.01 | locus YHR094C, strain hxt1, stronger effect = lower value 1 | locus YHR129C, strain ARP1, stronger effect = lower value 1 | locus YHR200W, strain rpn10, stronger effect = lower value 1 | locus YIL066C, strain RNR3, stronger effect = lower value 1 | locus YIL073C, strain SPO22, stronger effect = lower value 1.04 | locus YIL125W, strain kgd1, stronger effect = lower value 1 | locus YIR030C, strain dcg1, stronger effect = lower value 1.01 | locus YJL095W, strain BCK1, stronger effect = lower value 0.963 | locus YJL134W, strain LCB3, stronger effect = lower value 0.999 | locus YJL168C, strain set2, stronger effect = lower value 1.01 | locus YJL187C, strain SWE1 (second series), stronger effect = lower value 0.996 | locus YKL009W, strain mrt4, stronger effect = lower value 1.01 | locus YKL068W, stronger effect = lower value 1.01 | locus YKL085W, strain MDH1 (second series), stronger effect = lower value 1.03 | locus YKL085W, strain MDH1, stronger effect = lower value 1.03 | locus YKL190W, strain CNB1, stronger effect = lower value 1 | locus YKR001C, strain vps1, stronger effect = lower value 1.01 | locus YLR039C, strain RIC1, stronger effect = lower value 1.02 | locus YLR058C, strain SHM2, stronger effect = lower value 0.998 | locus YLR102C, strain apc9, stronger effect = lower value 1.01 | locus YLR262C, strain YPT6, stronger effect = lower value 1.05 | locus YLR268W, strain sec22, stronger effect = lower value 0.998 | locus YLR371W, strain rom2, stronger effect = lower value 1 | locus YLR418C, strain cdc73, stronger effect = lower value 0.996 | locus YML016C, strain PPZ1, stronger effect = lower value 1 | locus YML032C, strain rad52, stronger effect = lower value 1.01 | locus YML124C, strain tub3, stronger effect = lower value 1.01 | locus YMR078C, strain ctf18, stronger effect = lower value 1.02 | locus YMR223W, strain ubp8, stronger effect = lower value 1.01 | locus YMR307W, strain GAS1, stronger effect = lower value 0.994 | locus YNL067W, strain RPL9B, stronger effect = lower value 0.997 | locus YNL233W, strain BNI4, stronger effect = lower value 0.993 | locus YNL250W, strain rad50, stronger effect = lower value 1.04 | locus YNL271C, strain bni1, stronger effect = lower value 1 | locus YNL298W, strain CLA4, stronger effect = lower value 1.01 | locus YNL307C, strain MCK1, stronger effect = lower value 1.03 | locus YNL322C, strain KRE1, stronger effect = lower value 1 | locus YNR052C, strain pop2, stronger effect = lower value 1.01 | locus YOL006C, strain TOP1, stronger effect = lower value 0.912 | locus YOL012C, strain htz1 0.729 | locus YOL147C, strain pex11, stronger effect = lower value 1 | locus YOR061W, strain CKA2, stronger effect = lower value 1 | locus YOR069W, strain VPS5, stronger effect = lower value 0.996 | locus YOR136W, strain idh2, stronger effect = lower value 1.02 | locus YOR144C, strain elg1, stronger effect = lower value 1.01 | locus YOR184W, strain ser1, stronger effect = lower value 1.02 | locus YOR316C, strain cot1, stronger effect = lower value 1.01 | locus YPL055C, strain LGE1, stronger effect = lower value 0.989 | locus YPL241C, strain CIN2, stronger effect = lower value 0.997 | locus YPR119W, strain clb2, stronger effect = lower value 1.02 | locus YPR141C, strain kar3, stronger effect = lower value 1.01 | locus YPR163C, strain tif3, stronger effect = lower value 1.01 | locus YPR167C, strain met16, stronger effect = lower value 1.02 | strain wtn01, stronger effect = lower value 1.01
